Assay in all cases: PBM binding z-score (relative to random genomic background probes); higher = stronger binding; sequences stand for … in GC…GCGATTGACAGCGTAGAATGAAGG
Assay [1] deals with RARb homodimer (NR concentration 270 nM). A digest of the protocol: (§1)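 Binding buffer was PBS pH 7.4 with 2% milk, 0.02% Triton X-100, 1 mM DTT, 0.2 mg/mL BSA and 0.4 mg/ml salmon testes DNA. In it, ligand-free nuclear receptor dimers were incubated 1 h on custom Agilent 4×180K protein-binding microarrays carrying double-stranded probes. Antibodies against each partner (one per run) detected binding, and z-scores were calculated against random background probes after regression normalization of scanned fluorescence.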

Assay [2] relates to RARg:RXRa (NR concentration 270 nM, RXRa partner concentration 90 nM). A digest of the protocol: as §1
The test system of assay [3] is RARg homodimer (NR concentration 270 nM). The method, boiled down:
as §1

The test system of assay [4] is RXRa DBDmut IVT, anti-RXR (DBD mutation: RXRa K156A/R161A, NR concentration 90 nM). The method, boiled down:
as §1

Assay [5] relates to RXRa homodimer (NR concentration 180 nM). The method, boiled down: as §1
Assay [6] deals with THRa:RXRa (NR concentration 90 nM, RXRa partner concentration 90 nM). A digest of the protocol: as §1
Assay [7] deals with THRa homodimer (NR concentration 90 nM). A digest of the protocol:
as §1

Assay [8] relates to VDR homodimer (NR concentration 270 nM). The method, boiled down: as §1

ACTAGCAGGGCAAGTTTGGGTCACTCAAACAAAG: the PBM binding z-score stood at 2.59 in assay [1]; 3.35 in assay [2]; 2.64 in assay [3]; 0.437 in assay [4]; 1.38 in assay [5]; 3.17 in assay [6]. For the same sequence, the figures for the PBM binding z-score in assay [7] and in assay [8] were 1.08 and 0.258, respectively.
As to ATAATGAGGTTACCAAAGATCAGGGAAACGCTTG, the PBM binding z-score in assay [1] stood at 1.15; in assay [2], 2.37; in assay [3] it was 1.95; in assay [4] it was 1.32; in assay [5], 2.72; in assay [6], 2.8. For the same sequence, the PBM binding z-score in assay [7] was 1.1; in assay [8], 0.486.
Regarding AATACAGGGTCACCAGGCCAGAGTAGGTACGAAT, the PBM binding z-score in assay [1] came to 3.63; in assay [2] it was 6.17; in assay [3], 6.17; in assay [4], 2.62; in assay [5], 7.47; in assay [6] it was 3.85. In addition, the figures for the PBM binding z-score in assay [7] and in assay [8] were 1.88 and 2.7, respectively.
TCATATAGGTAAATTCTAGGTGAAAGTCCGATCT: the PBM binding z-score in assay [1] was found to be 0.708; in assay [2], 0.737; in assay [3] it was 0.439; in assay [4], 1.81; in assay [5] it was 0.907; in assay [6] it was 2.11. Also, the figures for the PBM binding z-score in assay [7] and in assay [8] were 1.11 and 0.726, respectively.
On to GGAACGATGGCAAAGTTGATAGCATCTGTCGACG, for which the PBM binding z-score in assay [1] is -0.537; in assay [2], -0.206; in assay [3] it was 0.0205; in assay [4], -0.199; in assay [5] it was -0.104; in assay [6], -0.533. For the same sequence, the PBM binding z-score is -1.03 in assay [7] and -0.827 in assay [8].
For the sequence TGTCAAGGTTCAAAGGTAACGTAAGTATCCACAC, the PBM binding z-score in assay [1] came to 1.99; in assay [2], 4.38; in assay [3] it was 3.11; in assay [4], 4.37; in assay [5] it was 6.08; in assay [6] it was 3.12. For the same sequence, the PBM binding z-score in assay [7] was -0.0609; in assay [8] it was 4.49.
On to AGAACGAGGTTATTAAGATCAGGGAATTGCGGTC, for which the PBM binding z-score in assay [1] came to 0.861; in assay [2], 0.912; in assay [3], 0.734; in assay [4] it was 1.68; in assay [5] it was 1.82; in assay [6], 1.65. The values for the PBM binding z-score in assay [7] and in assay [8] were 0.227 and 1.33, respectively.

The values are drawn from the supplement of paper PMC6555819.
